In PubChem BioAssay one finds composite z-score and z-score data, which are given here for 5 compounds.

Assay [1] in a line: compounds binding Alexa647 anti-His antibody – biochemical, small-molecule microarray, 635 nm fluorescence, artefact control for SMM control protein annotation, primary screen (AID 1128).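 Also: score merges feature fluorescence with signal-to-noise for each printed compound spot.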 The settings on record: higher = more signal.
Assay [2] deals with Human papillomavirus type 1a E7 protein (residues 1-88). The assay is described as follows: HPV1a E7 small-molecule binders, primary screen, biochemical, small-molecule microarray, residues 1-88, 635 nm (AID 1129). The settings on record: small-molecule microarray binding, fluorescence 635 nm; higher = more signal.
In assay [3] the target is Focal adhesion kinase 1 (Homo sapiens) (UniProt Q05397). The assay is described as follows: PTK2 protein binding on printed compound slides – biochemical, small-molecule microarray, 635/667 nm fluorescence, BSA, DTT, primary screen (AID 1130).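 Also: composite of spot emission at 667 nm and signal to noise over triplicate slides.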 The settings on record: 635 nm fluorescence, higher = more signal.
Sequence of Focal adhesion kinase 1 (Homo sapiens) (Q05397 whole entry, looked up): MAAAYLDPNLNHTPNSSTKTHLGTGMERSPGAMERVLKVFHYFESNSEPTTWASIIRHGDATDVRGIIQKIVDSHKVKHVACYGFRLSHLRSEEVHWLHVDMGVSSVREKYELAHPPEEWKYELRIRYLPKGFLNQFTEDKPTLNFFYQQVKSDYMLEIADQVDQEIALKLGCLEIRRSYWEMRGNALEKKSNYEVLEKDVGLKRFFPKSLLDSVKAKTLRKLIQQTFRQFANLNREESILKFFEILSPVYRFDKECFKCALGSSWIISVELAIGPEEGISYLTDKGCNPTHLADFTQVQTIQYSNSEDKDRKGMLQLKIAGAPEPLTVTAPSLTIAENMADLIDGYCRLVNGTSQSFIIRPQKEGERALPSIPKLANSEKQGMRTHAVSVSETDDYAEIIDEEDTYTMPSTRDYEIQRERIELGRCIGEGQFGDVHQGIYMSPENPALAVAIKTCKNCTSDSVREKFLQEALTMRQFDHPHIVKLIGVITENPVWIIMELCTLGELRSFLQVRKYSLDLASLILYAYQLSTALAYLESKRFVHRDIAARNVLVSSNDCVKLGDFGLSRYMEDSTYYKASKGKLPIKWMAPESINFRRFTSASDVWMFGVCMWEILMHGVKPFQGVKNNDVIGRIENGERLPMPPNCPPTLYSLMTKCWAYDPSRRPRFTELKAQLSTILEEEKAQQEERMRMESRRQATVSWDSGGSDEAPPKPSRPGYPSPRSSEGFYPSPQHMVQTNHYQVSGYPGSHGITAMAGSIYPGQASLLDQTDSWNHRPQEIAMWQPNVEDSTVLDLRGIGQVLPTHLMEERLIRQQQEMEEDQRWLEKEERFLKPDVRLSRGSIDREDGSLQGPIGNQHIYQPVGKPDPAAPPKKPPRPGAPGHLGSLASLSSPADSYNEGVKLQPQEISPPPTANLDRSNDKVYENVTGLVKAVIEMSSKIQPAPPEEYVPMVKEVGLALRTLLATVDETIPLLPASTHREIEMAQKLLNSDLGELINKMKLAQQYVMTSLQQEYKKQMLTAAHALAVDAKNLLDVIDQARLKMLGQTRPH
The test system of assay [4] is Fibrinogen (Alexa647-labelled). Kind of assay: Alexa647-fibrinogen binding to printed small molecules – biochemical, small-molecule microarray, 635/667 nm fluorescence, artefact control for SMM control-protein annotation, profiling panel (AID 1131).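 Also: z-score merges 667 nm fluorescence with per-spot signal-to-noise over triplicate slides.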 The settings on record: fibrinogen-A647 binding fluorescence, higher = more signal.
Assay [5] addresses Follistatin (Homo sapiens) (UniProt P19883). The assay is described as follows: FST protein binding to printed compounds – biochemical, small-molecule microarray, 635/667 nm fluorescence, primary screen (AID 1132). To be noted: 635 nm fluorescence, higher = more signal.
Assay [6] deals with Fibroblast growth factor 2 (Homo sapiens) (UniProt P09038). The assay is described as follows: basic fibroblast growth factor binding to printed compounds – biochemical, small-molecule microarray, 635/667 nm fluorescence, primary screen (AID 1133). To be noted: FGF2, fluorescence 635/667, higher = more signal.
Sequence of Fibroblast growth factor 2 (Homo sapiens) (P09038 whole entry, looked up): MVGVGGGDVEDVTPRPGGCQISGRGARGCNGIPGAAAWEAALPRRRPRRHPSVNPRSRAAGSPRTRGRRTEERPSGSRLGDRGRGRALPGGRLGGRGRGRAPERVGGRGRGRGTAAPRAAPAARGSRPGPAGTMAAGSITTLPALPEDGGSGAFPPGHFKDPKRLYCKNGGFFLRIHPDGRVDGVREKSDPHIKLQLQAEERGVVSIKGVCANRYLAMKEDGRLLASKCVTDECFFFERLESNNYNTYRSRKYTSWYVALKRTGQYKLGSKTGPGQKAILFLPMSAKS
Assay [7] can be described thus: JC-1 mitochondrial potential readout, lung cancer cells – cell-based, A549, JC-1 fluorescence, basal, 24 h, 100 nL, profiling panel (AID 1138).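 Also: A549 lung adenocarcinoma cells under basal conditions with no added stimulus; test concentration not given here.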 To be noted: higher = more signal.
For a further assay, the system named is Lefty1. The assay is described as follows: Lefty1 protein binding to printed compounds – biochemical, small-molecule microarray, 635/667 nm fluorescence, primary screen (AID 1139). The settings on record: fluorescence 635/667, higher = more signal.
Assay [8] deals with wheat germ agglutinin (Triticum aestivum), Alexa647-labelled. The assay is described as follows: Alexa647-WGA lectin binding to printed small molecules – biochemical, small-molecule microarray, 635/667 nm fluorescence, artefact control for SMM control-protein annotation, profiling panel (AID 1140).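 Also: score merges 667 nm feature emission with signal to noise over triplicate slides.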 To be noted: WGA-A647 binding, 635 nm fluorescence, higher = more signal.
The target of assay [9] is Luciferin 4-monooxygenase (Photinus pyralis) (UniProt P08659). Kind of assay: inhibition of purified Photinus pyralis luciferase – biochemical, luminescence, purified enzyme, 2006 set, primary screen (AID 1141).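 Also: cell-free assay with purified firefly luciferase at 100 ng per well in PBS; test concentration not given here.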 The settings on record: purified firefly luciferase, SteadyGlo luminescence, 30 min; higher = more signal, called active from +8 up or from −8 down.
Sequence of Luciferin 4-monooxygenase (Photinus pyralis) (P08659 whole entry, looked up): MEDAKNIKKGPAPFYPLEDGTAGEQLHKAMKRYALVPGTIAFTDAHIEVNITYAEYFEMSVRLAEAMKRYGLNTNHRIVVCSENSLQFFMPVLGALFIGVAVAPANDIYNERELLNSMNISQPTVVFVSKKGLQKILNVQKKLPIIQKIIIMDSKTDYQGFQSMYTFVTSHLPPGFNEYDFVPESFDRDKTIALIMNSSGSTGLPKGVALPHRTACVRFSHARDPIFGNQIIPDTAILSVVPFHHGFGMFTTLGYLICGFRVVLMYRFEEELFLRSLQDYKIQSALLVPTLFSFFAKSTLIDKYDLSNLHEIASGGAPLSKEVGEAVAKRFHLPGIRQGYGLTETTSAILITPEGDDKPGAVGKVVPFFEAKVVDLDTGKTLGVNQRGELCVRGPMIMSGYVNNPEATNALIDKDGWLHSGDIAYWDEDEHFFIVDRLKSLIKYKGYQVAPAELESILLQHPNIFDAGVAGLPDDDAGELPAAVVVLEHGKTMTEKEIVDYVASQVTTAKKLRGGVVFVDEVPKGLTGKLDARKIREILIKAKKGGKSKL
Assay [10] relates to Wnt5a (protein binding on small-molecule microarray). Kind of assay: small molecules binding Wnt5a protein – biophysical, small-molecule microarray, 635/667 nm fluorescence, primary screen (AID 1142).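 Also: fluorescence read at 667 nm with signal to noise per printed feature.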 To be noted: 635 nm fluorescence, higher = more signal.
The nature of assay [11]: ATP-based viability of Huh7 replicon cells – cell-based, CellTiter-Glo luminescence, basal, 48 h, cytotoxicity control for HCV replication inhibitor project, primary screen (AID 1143).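 Also: Huh7 hepatoma cells carrying a hepatitis C replication reporter with no stimulus; test concentration not given here.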 The settings on record: higher = more signal, called active from +8 up or from −8 down.
Assay [12] is described as follows: Pseudomonas biofilm growth suppression – PAO1 strain, BacTiter-Glo luminescence, LB-PBS, primary screen (AID 1144). To be noted: P. aeruginosa PAO1 biofilm, 12 h, higher = more signal.
A short description of assay [13]: basal CRE-LacZ reporter activity in PC12 – cell-based, unstimulated, primary screen (AID 1145). To be noted: no forskolin, luminescence, 4.5 h, higher = more signal, called active from +8 up or from −8 down.
Assay [14] can be described thus: forskolin-driven CRE-LacZ activity in PC12 – cell-based, CRE-LacZ reporter, forskolin-stimulated, primary screen (AID 1146).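 Also: PC12 cells with 6xCRE LacZ reporter stimulated by forskolin 10 µM; beta-galactosidase reporter signal reflecting CREB driven transcription.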 To be noted: luminescence, 4.5 h, higher = more signal, called active from +8 up or from −8 down.
Assay [15] deals with Streptavidin (Streptomyces avidinii) (UniProt P22629). Kind of assay: compounds binding control protein streptavidin – biophysical, small-molecule microarray, 635/667 nm fluorescence, artefact control for SMM compound annotation, primary screen (AID 1147).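 Also: signal reflects streptavidin binding to arrayed compounds as a control protein.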 The settings on record: higher = more signal.
Sequence of Streptavidin (Streptomyces avidinii) (P22629 whole entry, looked up): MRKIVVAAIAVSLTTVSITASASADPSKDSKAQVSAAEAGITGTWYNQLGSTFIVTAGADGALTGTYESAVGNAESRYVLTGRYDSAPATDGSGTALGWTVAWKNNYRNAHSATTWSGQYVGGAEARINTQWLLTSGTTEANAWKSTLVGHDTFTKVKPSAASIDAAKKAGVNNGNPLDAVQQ
Assay [16] is described as follows: probe aInhba binding on compound microarray – biochemical, small-molecule microarray, 635/667 nm fluorescence, primary screen (AID 1148).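 Also: score merges 667nm spot fluorescence with signal-to-noise for antibody binding to printed compounds.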 The settings on record: higher = more signal.
Assay [17] deals with Torsin-1A (Homo sapiens) (UniProt O14656). The assay is described as follows: TOR1A wild-type binding on microarray – cell lysate, small-molecule microarray, lysate, 635/667 nm, primary screen (AID 1149). To be noted: COS7 hTOR1A-WT lysate, 635 nm fluorescence, higher = more signal.
Sequence of Torsin-1A (Homo sapiens) (O14656 whole entry, looked up): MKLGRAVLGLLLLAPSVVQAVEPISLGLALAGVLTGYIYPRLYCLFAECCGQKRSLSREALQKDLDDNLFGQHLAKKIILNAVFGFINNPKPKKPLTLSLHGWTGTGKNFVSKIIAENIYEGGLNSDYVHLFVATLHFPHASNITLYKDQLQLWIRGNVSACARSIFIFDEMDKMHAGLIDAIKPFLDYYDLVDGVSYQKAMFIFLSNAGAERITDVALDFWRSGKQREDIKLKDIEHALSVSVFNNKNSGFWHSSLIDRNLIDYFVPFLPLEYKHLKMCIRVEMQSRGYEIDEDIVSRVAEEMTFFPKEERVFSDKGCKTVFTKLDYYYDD
Assay [18] has the same target. Kind of assay: torsin A mutant lysate binding on microarrays – cell lysate, small-molecule microarray, COS7 lysate, 635/667 nm fluorescence, primary screen (AID 1150).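 Also: score pools 667 nm emission and signal to noise measuring lysate protein binding.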 The settings on record: COS7 hTOR1A mutant lysate, 635 nm fluorescence, higher = more signal.
The subject of assay [19] is Sonic hedgehog protein (Shh). Kind of assay: Sonic hedgehog microarray binding compounds – biochemical, small-molecule microarray, 635/667 nm fluorescence, primary screen (AID 1151).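 Also: Shh protein binding to compounds spotted on small-molecule microarray slides; score combines spot fluorescence intensity with signal-to-noise across triplicate slides.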 To be noted: 635 nm fluorescence, higher = more signal.

Calls of active or inactive are those of the source. Unless noted, no rule for the calls is given here.

Sequence of Follistatin (Homo sapiens) (P19883 whole entry, looked up): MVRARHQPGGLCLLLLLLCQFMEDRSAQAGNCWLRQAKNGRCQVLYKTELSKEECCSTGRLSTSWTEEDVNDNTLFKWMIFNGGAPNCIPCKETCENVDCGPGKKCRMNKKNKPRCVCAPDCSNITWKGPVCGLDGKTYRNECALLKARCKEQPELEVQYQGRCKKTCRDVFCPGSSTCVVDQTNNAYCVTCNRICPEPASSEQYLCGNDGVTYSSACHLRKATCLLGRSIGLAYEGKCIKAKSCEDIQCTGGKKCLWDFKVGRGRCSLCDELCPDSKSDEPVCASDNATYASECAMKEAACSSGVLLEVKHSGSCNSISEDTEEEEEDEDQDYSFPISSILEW

For the compound `COc1ccc(COC(=O)NN=C2C[C@@H](O)[C@@H](O)[C@@H]3[C@@H]4C(=O)N(Cc5ccc6c(c5)OCO6)C(=O)[C@@H]4CC[C@@H]23)cc1`, the composite z-score was -0.272 in assay [1]; -0.568 in assay [2]; 0.256 in assay [3]; 0.144 in assay [4]; -0.989 in assay [5]; -0.922 in [6]. The composite z-score in the assay on Lefty1 was -0.86; in [8], 0.247; in [10] it was 0.0183; in [15] it was 1.09; in [16] it was 0.0028; with Torsin-1A (Homo sapiens) [17], -1.15. The composite z-score is -0.686 with Torsin-1A (Homo sapiens) [18] and -1.07 in assay [19]. Besides, the z-score in [7] is 0.982; in [9], -0.283 (inactive); in assay [11] it was -0.797 (inactive); in assay [12], 0.786 (inactive); in assay [13], 1.61 (inactive); in [14], -0.41 (inactive).

With `COC(=O)C1=CCC(c2cccc(Cl)c2)O1` (stereo not given), the composite z-score is 0.192 in assay [1]; 0.24 in assay [2]; -0.126 in assay [3]; 0.346 in [4]; -0.399 in assay [5]; -0.473 in assay [6]. In addition, the composite z-score with Lefty1 was -0.319; in assay [8] it was -0.455; in [10] it was -0.241; in assay [15], -0.0713; in [16], 0.0742; in the assay with Torsin-1A (Homo sapiens) [17], 0.0026. Besides, the composite z-score with Torsin-1A (Homo sapiens) [18] was -0.58; in assay [19], -0.534. Also, the z-score is -0.816 in [7]; 1.74 (inactive) in [9]; -4.35 (inactive) in assay [11]; -1.52 (inactive) in [12]; 0.388 (inactive) in assay [13]; -0.551 (inactive) in assay [14].

Take `C=CC[C@@H]1C=C[C@H](ON=Cc2ccc(C(=O)N3[C@H](c4ccc(C)cc4)[C@@H](C)CC[C@H]3C(=O)OC)cc2)[C@@H](CO)O1`: the composite z-score in [1] was -0.672; in assay [2], 0.973; in [3], 0.181; in assay [4], 0.302; in [5], 0.333; in assay [6], 0.646. Further, the composite z-score is 0.387 in the assay with Lefty1; 0.0608 in [8]; 0.14 in [10]; -0.161 in assay [15]; -0.0791 in assay [16]; -0.0434 with Torsin-1A (Homo sapiens) [17]. Moreover, the values for the composite z-score (in the assay with Torsin-1A (Homo sapiens) [18]; in assay [19]) were 0.0034 and 0.68, respectively. Besides, the z-score in assay [7] is -0.154; in assay [9], 1.27 (inactive); in [11] it was -1.33 (inactive); in assay [12], 0.694 (inactive); in assay [13], 3.89 (inactive); in assay [14], 0.062 (inactive).

As for `O=C1O[C@@H](c2ccccc2)[C@@H](c2ccccc2)N2[C@@H](c3ccc(OCCO)cc3)[C@]3(C(=O)Nc4ccccc43)[C@@H](C(=O)N3CCN(c4ncccn4)CC3)[C@H]12`, the composite z-score in assay [1] was found to be 1.08; in assay [2], 1.18; in assay [3], 0.687; in assay [4], 0.489; in assay [5], 1.28; in assay [6] it was 1.17. Besides, the composite z-score in the assay with Lefty1 stood at 1.19; in assay [8] it was 0.929; in [10], 0.22; in assay [15] it was 0.557; in assay [16], 0.175; with Torsin-1A (Homo sapiens) [17], 0.403. Moreover, the composite z-score is 0.94 in the assay with Torsin-1A (Homo sapiens) [18] and 1.14 in [19]. The z-score in assay [7] was -0.473; in [9], -1.4 (inactive); in assay [11] it was -0.704 (inactive); in assay [12], 0.349 (inactive); in assay [13], 0.865 (inactive); in assay [14], 3.05 (inactive).

`COCCOC(=O)N1C(=O)[C@@]2(c3cc(C#CCNC(N)=O)ccc31)[C@H](c1ccccc1OCCO)N1[C@H](c3ccccc3)[C@H](c3ccccc3)OC(=O)[C@H]1[C@@H]2C(=O)N1CCN(c2ncccn2)CC1`: the composite z-score in assay [1] was found to be 1.94; in assay [2], 0.74; in [3] it was 0.491; in [4], 0.714; in assay [5], 0.705; in [6], 1.55. Moreover, the composite z-score worked out at 0.296 with Lefty1; 0.727 in assay [8]; 0.734 in [10]; 0.29 in assay [15]; 0.0497 in assay [16]; 0.303 in the assay with Torsin-1A (Homo sapiens) [17]. Moreover, the composite z-score with Torsin-1A (Homo sapiens) [18] was determined as 0.923; in assay [19], 0.966. Besides, the z-score in assay [7] was -1.08; in assay [9] it was -1.9 (inactive); in assay [11], -1.96 (inactive); in [12], -0.897 (inactive); in [13] it was -0.465 (inactive); in assay [14] it was 2.16 (inactive).
